G9a block: inhibitors of human histone lysine methyltransferase G9a. Q96KQ7. hit rate 8.8% among 350,000. G9a H3K9 monomethylation, AlphaScreen, 2 h. Potency, µM (series often up to 102 µM), inactives show top-dose activity, negative = inhibition, actives largely listed as inhibitors; note: % is set by controls: 0 for no effect and ±100 for the full control effect; nearly all actives have a fitted effect of over 75% in size
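Compounds were preincubated with 20 nM G9a for 15 min, after which biotinylated H3K9 peptide (500 nM) and SAM (20 uM) started a 2 h room-temperature reaction. Monomethylated product was quantified by antibody-based AlphaScreen chemiluminescence.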
HP1b binding inh: HP1-beta chromodomain-methylated histone interaction inhibition | AlphaScreen HP1-beta / biotin-H3K9me3 peptide binding | Potency, µM (series often up to 114 µM), for the others: at the top dose activity change, negative = inhibition, actives largely listed as inhibitors | hit rate 0.56% among 390,000; note: nearly all actives have a fitted effect of over 70% in size
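AlphaScreen: HP1-beta (50 nM) preformed 30 min with biotin-H3(1-18)K9me3 peptide (50 nM) in PBS pH 7.4, 0.01% Tween-20. Compound added for 30 min at RT, then streptavidin donor/nickel chelate acceptor beads (10 ug/mL) for 30 min.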
Sfp PPTase inh: blocks B. subtilis Sfp PPTase activity. Potency, µM, for inactives: largest response in the series, negative = inhibition, actives largely listed as inhibitors. Q9F4F7. Biochemical Sfp PPTase activity, qHTS. hit rate 3.5% among 310,000. AID 1490;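 note: the enzyme is Sfp with the accession as filed and its product quenches rhodamine fluorescence; 0% = enzyme reaction without inhibitor and -100% = no enzyme wells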
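Reaction rates are the 30-min fluorescence difference (ex 525, em 598 nm) in wells containing 15 nM Sfp, 5 uM rhodamine-CoA and 12.5 uM BHQ-2-YbbR at pH 7.6 with 10 mM MgCl2.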
BAZ2B inh: inhibitors of human BAZ2B bromodomain | Q9UIF8 | AlphaScreen BAZ2B-H3K14Ac peptide displacement | Potency, µM (top dose mostly 114 µM), inactives show at the top dose activity change, negative = inhibition, actives largely listed as inhibitors | hit rate 4.4% among 360,000 | AID 504333; note: % is set by controls: 0 for no effect and ±100 for the full control effect; nearly all actives have a fitted effect of over 60% in size
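Protein-peptide AlphaScreen: BAZ2B 50 nM, b-H3K14Ac 50 nM, 1x PBS pH 7.4 + 0.01% Tween-20. Preincubation 30 min RT; cpd 30 min RT (top 110 uM); beads 20 min RT, light-protected.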
12-LOX inh: blocks human arachidonate 12S-lipoxygenase | hit rate 1.1% among 580,000 | P18054 | Potency, µM (series often up to 108 µM), without a hit: top-dose activity change, negative = inhibition, actives largely listed as inhibitors | purified 12hLO, xylenol orange hydroperoxide absorbance; note: % is set by controls: 0 for no effect and ±100 for the full control effect
Target sequence (P18054 whole entry, looked up): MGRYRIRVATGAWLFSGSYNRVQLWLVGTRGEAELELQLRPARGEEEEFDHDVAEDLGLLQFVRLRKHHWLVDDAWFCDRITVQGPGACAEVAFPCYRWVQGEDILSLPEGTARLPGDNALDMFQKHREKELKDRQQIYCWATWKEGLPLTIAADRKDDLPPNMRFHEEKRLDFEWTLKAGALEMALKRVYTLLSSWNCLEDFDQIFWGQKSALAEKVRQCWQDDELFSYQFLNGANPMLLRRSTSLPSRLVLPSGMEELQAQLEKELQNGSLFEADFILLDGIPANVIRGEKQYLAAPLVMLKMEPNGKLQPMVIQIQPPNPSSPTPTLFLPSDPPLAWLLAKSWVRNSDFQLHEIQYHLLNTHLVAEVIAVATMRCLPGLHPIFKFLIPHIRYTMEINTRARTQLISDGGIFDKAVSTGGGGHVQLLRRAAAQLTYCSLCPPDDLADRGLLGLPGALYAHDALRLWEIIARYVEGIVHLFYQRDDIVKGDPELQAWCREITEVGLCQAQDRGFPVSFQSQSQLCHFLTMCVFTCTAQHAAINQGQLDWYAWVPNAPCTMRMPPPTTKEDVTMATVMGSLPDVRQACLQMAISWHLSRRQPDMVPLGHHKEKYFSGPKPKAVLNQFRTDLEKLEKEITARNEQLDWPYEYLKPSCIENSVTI
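Hydroperoxide product was detected by ferrous iron/xylenol orange as the 573 to 405 nm absorbance ratio. Arachidonic acid at 40 uM (final) was turned over for 30 min at room temperature by 150 nM human 12hLO, pH 7.0 Hepes buffer, after 15 min compound preincubation.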
JMJD2A Tudor inh: inhibitors of human JMJD2A Tudor domain; O75164; AlphaScreen JMJD2A-Tudor / H3K4me3 peptide binding; Potency, µM (titrated, usually from 114 µM), without a hit: at the highest dose activity change, negative = inhibition, actives largely listed as inhibitors; hit rate 4.4% among 390,000; AID 504339; note: % is set by controls: 0 for no effect and ±100 for the full control effect; nearly all actives have a fitted effect of over 50% in size
* = called active by the depositor; [ ] = another dose, or the depositor's remark. Shown are actives, neighbours in structure and some others; about 8.7% of the full set was active somewhere. Calls come from the whole dose curve; as a rule, active = well fitted curve in the direction sought with a large enough effect; inconclusive = small, poorly fitted or top-dose-only effect, or another doubt; inactive = no such curve, though single readings can be large; an effect the other way counts as inactive or inconclusive. Potency is the fitted concentration of half-maximal effect.

`CCc1c(C)sc(NC(=O)C2CC3CCC2C3)c1C#N` (centres undefined) gave 12-LOX inh 15.8µM*.
`O=C(NC(=S)Nc1ccc(CN2CCOCC2)cc1)c1ccc([N+](=O)[O-])cc1Cl` gave G9a block 50.1µM*, HP1b binding inh -6.9%, Sfp PPTase inh -14.7%, BAZ2B inh inconclusive, 12-LOX inh -9.4% and JMJD2A Tudor inh -30.8%.
Screening NC(=O)CC(NC(=O)c1ccccc1)c1ccc(N2CCN(c3ccccn3)CC2)c([N+](=O)[O-])c1 (centres undefined) returned G9a block 79.4µM*, HP1b binding inh 30.3%, Sfp PPTase inh 10.3%, BAZ2B inh -37.0%, 12-LOX inh inconclusive and JMJD2A Tudor inh -28.6%.
`Cc1ccc2nc(-c3cccnc3)cc(C(=O)NCCc3ccc(F)cc3)c2c1` gave 12-LOX inh 4.2%.
CC(=O)N1CC2(CCN(Cc3ccc(Cl)cc3)C2)Cc2ccccc21 (centres undefined) was read as 12-LOX inh 39.8µM*.
`Cc1cc(/C=C(\C#N)C(=O)O)c(C)n1CC1CCCO1` (centres undefined) gave G9a block inconclusive, HP1b binding inh inconclusive, Sfp PPTase inh 18.7%, BAZ2B inh -30.9%, 12-LOX inh -8.5% and JMJD2A Tudor inh 14.1µM*.
Cc1ccc2oc(=O)cc(N3CCOCC3)c2c1 was read as 12-LOX inh 2.0%.
For O=C(NNc1ccc([N+](=O)[O-])cc1)c1ccco1 the results were G9a block 44.7µM*, HP1b binding inh 11.0%, Sfp PPTase inh inconclusive, BAZ2B inh -10.7%, 12-LOX inh inconclusive and JMJD2A Tudor inh -3.9%.
For O=C(CSc1nccnc1N1CCN(c2ccc(F)cc2)CC1)Nc1ccc(F)cc1 the results were 12-LOX inh -11.1%.
CC(C)C(=O)Nc1ccc(NC(=O)CCCC(=O)O)cc1 was read as 12-LOX inh 1.4%.
For Cc1cc(CN2CCn3c(nnc3-c3ccccc3)C2)no1 the results were 12-LOX inh 9.3%[6.33 µM].
`CC(C)CNC(=O)CN1CCN(Cc2ncc(-c3ccccc3)o2)CC1` gave 12-LOX inh 55.2%.
For CC(C)c1nc2c(c(-c3ccc(O)cc3)n1)CCN(Cc1cccc3ccccc13)CC2 the results were 12-LOX inh -0.1%.
`COc1cc(OC)c(Nc2nc3ccccc3nc2NS(=O)(=O)c2ccccc2)cc1Cl` gave 12-LOX inh -27.5%.
Screening Cc1cc(=O)[nH]c(SCC(=O)NNC(=O)Cc2ccccc2)n1 returned G9a block 36.4%, HP1b binding inh 16.9%, Sfp PPTase inh -7.0%, BAZ2B inh -37.6%, 12-LOX inh 14.0% and JMJD2A Tudor inh -2.9%.
For Cc1cc(NC(=O)c2coc(=O)c(Br)c2)ccc1C(C)C the results were G9a block 50.1µM*, HP1b binding inh 28.8%, Sfp PPTase inh 11.8%, BAZ2B inh 12.8%, 12-LOX inh -28.9% and JMJD2A Tudor inh -8.2%.
For CCOc1ccc2c(c1)cc(C(=O)NC(C)C)n2C the results were 12-LOX inh 40.6%.
For Nc1ncnc(N)c1N=Nc1ccccc1 the results were G9a block 4.5%, HP1b binding inh 16.4%, Sfp PPTase inh 6.5%, BAZ2B inh -5.5%, 12-LOX inh -6.9% and JMJD2A Tudor inh -14.6%.
